According to PubChem BioAssay (NCATS):
Inconclusive results are not listed. Calls of active or inactive are those of the source. Calls follow the shape of the dose curve; as a rule, active = well fitted inhibition curve with a large enough effect; inconclusive = small, poorly fitted or top-dose-only effect; inactive = flat fitted curve, though single readings scatter.

Columns and labels:
Assay in all cases: qHTS profiling for inhibitors of Plasmodium falciparum proliferation (AID 504749); also: nearly all actives have a fitted effect of over 60% in size
CP256 = conditions: P. falciparum in erythrocytes, SYBR Green DNA, 72 h
Procedure, shortened: (§1)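 Readout was DNA-dye fluorescence from lysed cultures, ex 485/em 535 nm. Parasitized red cells had grown 72 h with compound; data scaled between 0.29 uM artemisinin and DMSO wells and corrected using vehicle-only plates.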

CP268 = conditions: P. falciparum in erythrocytes, SYBR Green DNA, 72 h; series mostly up to 28.7 µM
Procedure, shortened: as §1

CP238 = conditions: P. falciparum in erythrocytes, SYBR Green DNA, 72 h; series mostly up to 28.7 µM
Procedure, shortened: as §1

CP247 = conditions: P. falciparum in erythrocytes, SYBR Green DNA, 72 h; series mostly up to 28.7 µM
Procedure, shortened: as §1

CP250 = conditions: P. falciparum in erythrocytes, SYBR Green DNA, 72 h; series mostly up to 28.7 µM
Procedure, shortened: as §1

CP252 = conditions: P. falciparum in erythrocytes, SYBR Green DNA, 72 h; series mostly up to 28.7 µM
Procedure, shortened: as §1

CP260 = conditions: P. falciparum in erythrocytes, SYBR Green DNA, 72 h; series mostly up to 28.7 µM
Procedure, shortened: as §1

CP265 = conditions: P. falciparum in erythrocytes, SYBR Green DNA, 72 h; series mostly up to 28.7 µM
Procedure, shortened: as §1

CP266 = conditions: P. falciparum in erythrocytes, SYBR Green DNA, 72 h; series mostly up to 28.7 µM
Procedure, shortened: as §1

CP262 = conditions: P. falciparum in erythrocytes, SYBR Green DNA, 72 h; series mostly up to 28.7 µM
Procedure, shortened: as §1

Measured: Potency
Potency is read from the fitted curve at half-maximal effect.

COC1C(OC(=O)/C=C/C=C/C=C/C=C/C(=O)O)CCC2(CO2)C1C1(C)OC1CC=C(C)C (stereo not given)
active: CP256 0.0708 µM | CP268 3.38 µM

C=CCNC1=C2C[C@@H](C)C[C@H](OC)[C@H](O)[C@@H](C)/C=C(\C)[C@H](OC(N)=O)[C@@H](OC)/C=C\C=C(/C)C(=O)NC(=CC1=O)C2=O
active: CP238 1.58 µM | CP247 2.24 µM | CP250 2.24 µM | CP252 1.78 µM | CP256 2.24 µM | CP260 2.24 µM | CP265 2 µM | CP266 10.7 µM | CP268 5.36 µM

CCCOc1ccc2nc(NC(=O)OC)sc2c1
not listed: CP256
inactive: all other assays above
